Each structure is given as a SMILES string.

Common to all, as to type: functional
Assay [1] addresses Solute carrier family 2, facilitated glucose transporter member 1 (Homo sapiens) (UniProt P11166). Briefly: ST_JUDE_LEISH: Cytotoxicity at 2uM final concentration against transgenic Leishmania Mexicana promastigotes LmGLUT1 that are glucose transport deficient and complemented with the human glucose transporter GLUT1. Activity is measured by DNA content using SYBR green in vitro.

Assay [2] has as its target Hexose transporter 1 (Plasmodium falciparum) (UniProt O97467). Briefly: ST_JUDE_LEISH: Cytotoxicity at 2uM final concentration against transgenic Leishmania Mexicana promastigotes LmPfHT that are glucose transport deficient and complemented with the Plasmodium falciparum hexose transporter. Activity is measured by DNA content using SYBR green in vitro.
Assay [3] addresses Glucose transporter (Leishmania mexicana) (UniProt O61059). Briefly: ST_JUDE_LEISH: Cytotoxicity at 2uM final concentration against transgenic Leishmania Mexicana promastigotes LmGT2 that are glucose transport deficient and complemented with the L. Mexicana glucose transporter 2. Activity is measured by DNA content using SYBR green in vitro.

Sequence of Solute carrier family 2, facilitated glucose transporter member 1 (Homo sapiens) (P11166 whole entry): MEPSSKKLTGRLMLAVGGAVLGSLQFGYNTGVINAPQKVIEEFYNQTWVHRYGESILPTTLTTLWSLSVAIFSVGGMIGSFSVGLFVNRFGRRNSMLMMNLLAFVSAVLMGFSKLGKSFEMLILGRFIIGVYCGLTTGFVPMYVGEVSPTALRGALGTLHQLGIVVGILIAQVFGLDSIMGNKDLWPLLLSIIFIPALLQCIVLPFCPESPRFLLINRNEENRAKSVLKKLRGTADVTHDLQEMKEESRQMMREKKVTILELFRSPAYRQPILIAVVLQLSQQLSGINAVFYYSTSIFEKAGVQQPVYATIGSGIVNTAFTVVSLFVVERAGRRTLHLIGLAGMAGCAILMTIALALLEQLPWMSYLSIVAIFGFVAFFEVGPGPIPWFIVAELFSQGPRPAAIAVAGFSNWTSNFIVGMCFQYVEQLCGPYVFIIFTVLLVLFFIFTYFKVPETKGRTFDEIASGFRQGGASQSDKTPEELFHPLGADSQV

What is called inhibition is the drop in the measured response relative to a control, in per cent. Regarding `Cc1cc(=NN=Cc2ccc(F)cc2)c2ccc(F)cc2[nH]1`, the values for the inhibition in assay [1], in assay [2] and in assay [3] were 0.14%, 0.15% and -0.46%, respectively.
The matching figures for `O=C(Nc1cccc(CN2CCCN(Cc3ccc(O)cc3)CC2)c1)c1cc2ccccc2o1`: -0.45%, 2.02% and 1.62%.
`CC1(C)N=C(N)N=C(N)N1c1cc(Cl)c(Cl)cc1Cl`: the results for the inhibition in assay [1], in assay [2] and in assay [3] were -2.58%, -2.74% and -3.01%, respectively.
For `CC(C)NCc1cccc(-c2ccc(-c3nc4cc(C(F)(F)F)ccc4[nH]3)cc2)c1`, the inhibition in assay [1] turned out to be 7.38%; in assay [2] it was 6.19%; in assay [3], 6.87%.
With `COc1ccccc1N1CCN(C(C(=O)NCc2cccc(F)c2)c2ccc(C)cc2)CC1` (stereo not drawn), the results for the inhibition in assay [1], in assay [2] and in assay [3] were 2.99%, 3.56% and -1.92%, respectively.
With `CSc1cccc(Nc2nc3ccc(S(=O)(=O)NC(C)C(C)C)cc3n2[C@H](C)C(C)(C)C)c1` (stereo partly drawn), the figures for the inhibition in assay [1], in assay [2] and in assay [3] were 6.73%, 6.18% and 6.54%, respectively.
Take `Cc1c(S(=O)(=O)Nc2ccc3ccn(CCN(C)C)c3c2)sc2ccc(Cl)cc12`: the inhibition in assay [1] was -0.44%; in assay [2] it was -0.46%; in assay [3] it was 1.18%.
Take `COc1ccc(CN2CCC2=O)c(OC)c1`: the inhibition in assay [1] was 4.12%; in assay [2], 3.17%; in assay [3] it was 3.38%.
Turning to `COc1ccc(NC(=O)C2c3ccccc3C(=O)N(C3CCCC3)C2c2cccs2)cc1` (stereo not drawn), the inhibition in assay [1] was found to be 5.7%; in assay [2] it was 4.78%; in assay [3], 5%.
Consider `O=C(Nc1cccc(-c2cc(-c3c(Cl)cccc3Cl)no2)c1)c1cnc2ccccc2c1`, for which the inhibition in assay [1] is 11.8%; in assay [2], 9.35%; in assay [3] it was 6.2%.
On to `Cc1nn(-c2ccccc2)nc1C(=O)N(Cc1ccc(-c2ccc(CNCCc3ccc(S(C)(=O)=O)cc3)cn2)cc1)C(C)CN(C)C` (stereo not drawn), for which the inhibition in assay [1] is 0.95%; in assay [2], 3.63%; in assay [3], 3.9%.
With `CCNc1cc(C)nc(Nc2ccc(NC(=O)c3ccco3)cc2)n1`, the inhibition was 4.54% in assay [1], 3.53% in assay [2] and -0.01% in assay [3].
Regarding `COc1nc(-n2ccc(=N)cc2)nc2ccccc12`, the inhibition in assay [1] was 12.2%; in assay [2], 13.4%; in assay [3], 2.63%.
For `Cc1cc(N2CCCC2)nc(NC(=N)Nc2cccc(C(F)(F)F)c2)n1`, in that order: 6.6%, 7.28% and 2.22%.
The matching figures for `Cc1ccc(O)cc1Nc1ccnc2cc(-c3ccccc3)ccc12`: 7.87%, 8.41% and 7.72%.
For `COc1ccc(N2CCN(CCCCNC(=O)c3ccc(NC(=O)c4ccc(C(F)(F)F)cc4)cc3)CC2)c(OC)c1`, in that order: 9%, 8.75% and 9.19%.
On to `CC(=O)Nc1ccc(CCNC(C)Cc2ccc(C(=O)Nc3ccc(CC(C)NCCc4cccc(Cl)c4)cc3)cc2)cc1` (stereo not drawn), for which the inhibition in assay [1] is 2.17%; in assay [2], -1.77%; in assay [3], 0.98%.
Regarding `COc1cc(Nc2nccc(NCC(O)c3ccc(C(F)(F)F)cc3)n2)cc(OC)c1OC` (stereo not drawn), the inhibition was 1.6% in assay [1], 2.84% in assay [2] and 2.81% in assay [3].
Consider `COc1ccc(CNCc2ccccc2)cc1-c1ccc(S(=O)(=O)NCCN2CCCC2)c(C)c1`, for which the inhibition is 3.15% in assay [1], -0.54% in assay [2] and 2.34% in assay [3].
As for `CC(=O)Nc1ncc(C(=O)Nc2cccc(-c3ccc(-c4nc5cccc(C)c5[nH]4)cc3)c2)s1`, the values for the inhibition in assay [1], in assay [2] and in assay [3] were 0.14%, 0.54% and 0.54%, respectively.
Consider `CCCn1c(O)nnc1SCC(=O)Nc1cc(Cl)ccc1Cl`, for which the inhibition in assay [1] is -1.37%; in assay [2], -0.49%; in assay [3], -0.21%.
On to `O=c1ccc(CNc2nc(NCCc3ccccc3)nc3cc(Cl)ccc23)c[nH]1`, for which the inhibition was determined as 1.81% in assay [1], 0.69% in assay [2] and 1.95% in assay [3].
With `Cc1nnc2c(NC(=O)NC3CCCC3)cc3cc(-c4ccc(CN(C)C)cc4)ccc3n12`, the inhibition worked out at 0.94% in assay [1], 1.31% in assay [2] and 0.22% in assay [3].
For `S=C(NN=Cc1ccccn1)NC1CC2C=CC1C2` (stereo not drawn), in that order: 10%, 13.6% and -1.49%.
Regarding `Oc1cc2ccccc2cc1CNC1CCCCC1`, the inhibition in assay [1] stood at 1.31%; in assay [2] it was 1.41%; in assay [3] it was 1.5%.
For `Cc1ccc(Nc2c3ccccc3nc3ccc(C)cc23)cc1`, in that order: 4.86%, 7.1% and 2.9%.
On to `COc1ccc(-c2csc3ncnc(Cl)c23)cc1`, for which the inhibition is 5.44% in assay [1], 5.72% in assay [2] and 4.99% in assay [3].
With `CN1CCN(Cc2nc(-c3ccc4c(Nc5ccc(Oc6ccccc6)cc5)ccnc4c3)cs2)CC1`, the inhibition in assay [1] amounted to 2.66%; in assay [2], 2.64%; in assay [3], 1.74%.
As to `CON(CCCN(C)C)C(=N)N`, the figures for the inhibition in assay [1], in assay [2] and in assay [3] were 0.55%, 2.02% and 0.26%, respectively.
`CN1CCN(c2cccc(-c3nnc(-c4cccc(OCC(=O)NCc5ccc(C(F)(F)F)cc5)c4)o3)c2)CC1`: the figures for the inhibition in assay [1], in assay [2] and in assay [3] were 1.77%, 1.65% and 2.47%, respectively.
Turning to `CCc1c(CCNCCCCCCNCCc2ccc(OC)c(OC)c2CC)ccc(OC)c1OC`, the values for the inhibition in assay [1], in assay [2] and in assay [3] were 8.52%, 7.29% and 6.3%, respectively.
Regarding `CCc1ccc(-n2c(NC(=O)c3ccccc3)nc3ccc(S(=O)(=O)NC(C)C(C)C)cc32)cc1` (stereo not drawn), the inhibition in assay [1] was -1.74%; in assay [2] it was -1.8%; in assay [3], -1.72%.
On to `CC(=O)Nc1cccc(/C=C/C(=O)N2CCC(N3CCCCC3)CC2)c1`, for which the values for the inhibition in assay [1], in assay [2] and in assay [3] were 2.23%, 1.03% and 5.39%, respectively.
Regarding `Cc1cc(N[C@@H](Cc2ccccc2)C(=O)NCCCOC(C)C)nc(NCC2CCCCC2)n1`, the inhibition in assay [1] was found to be 11.7%; in assay [2], 11.7%; in assay [3], 8.28%.
For `CC(=O)N(C)c1cccc(CNc2cc(C)nc(Nc3ccc(C)cc3)n2)c1`, the inhibition in assay [1] was found to be 4.41%; in assay [2], 4.95%; in assay [3], 0.91%.
The matching figures for `CC(C)(C)CC(C)(C)c1ccc(O)c(C(=O)Nc2ccc([N+](=O)[O-])cc2)c1`: 1.13%, 1.55% and 0.23%.

These data come from ChEMBL document CHEMBL3433997, “St. Jude Leishmania screening dataset” (2016).
